Among all 360,000 compounds or so, about 10,000 (2.8%) were called active. About 4% were inconclusive and are not listed. The call rests on the fitted dose curve; in most records, active means well fitted inhibition curve with a large enough effect; inconclusive means small, poorly fitted or top-dose-only effect; inactive means flat fitted curve, though single readings scatter. The entries come from a sample that favours actives as a whole.
molecular target: Serine/threonine-protein kinase PLK1 (Homo sapiens) (UniProt P53350); assay: qHTS for Inhibitors of PLK1-PDB (polo-like kinase 1 - polo-box domain): Primary Screen; conditions: Plk1 PBD binding of FITC phosphopeptide, fluorescence polarization; further: nearly all actives have a fitted effect of over 65% in size; on max response, negative = inhibition: series mostly up to about 57 µM
Sequence (P53350 whole entry, looked up, the tested form may be a part): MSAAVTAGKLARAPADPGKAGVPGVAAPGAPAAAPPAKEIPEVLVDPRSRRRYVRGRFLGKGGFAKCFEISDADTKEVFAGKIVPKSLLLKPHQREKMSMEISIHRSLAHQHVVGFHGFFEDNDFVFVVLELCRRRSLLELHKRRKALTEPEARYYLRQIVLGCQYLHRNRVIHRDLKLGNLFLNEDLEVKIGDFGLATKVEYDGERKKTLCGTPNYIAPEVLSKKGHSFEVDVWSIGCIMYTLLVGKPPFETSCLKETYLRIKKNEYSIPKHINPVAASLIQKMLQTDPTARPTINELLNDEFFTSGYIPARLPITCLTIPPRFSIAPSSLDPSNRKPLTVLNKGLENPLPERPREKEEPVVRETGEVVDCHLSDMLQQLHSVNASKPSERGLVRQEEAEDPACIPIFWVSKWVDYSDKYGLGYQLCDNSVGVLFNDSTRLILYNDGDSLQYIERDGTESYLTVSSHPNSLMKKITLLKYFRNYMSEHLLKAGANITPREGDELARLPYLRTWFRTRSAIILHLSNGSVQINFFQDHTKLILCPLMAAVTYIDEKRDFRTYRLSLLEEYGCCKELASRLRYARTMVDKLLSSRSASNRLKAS
From the text: The polo-like kinase 1 (Plk1) is a member of a conserved subfamily of serine / threonine protein kinases that plays a pivotal roles in cell proliferation. It has a C-terminal non-catalytic region called the polo-box domain (PBD) that plays a crucial role in the subcellular localization of the Plk1. […] Furthermore, depletion of the overexpressed Plk1 by RNAi efficiently induces apoptotic cell death in cancer and reduces tumor growth in mouse xenograft models. Thus, targeting Plk1 is an appealing strategy for anti-cancer therapy. Therefore, this project aimed to screen the Molecular Libraries Small Molecule Repository (MLSMR) using a novel approach to find inhibitors that target the Plk1 PBD instead of the conventional N-terminal catalytic domain. This project employed a fluorescence polarization (FP) assay using a FITC-conjugated phospho-9-mer (p-9-mer) peptide and purified human Plk1 PBD protein. The identified small molecule inhibitors of Plk1 PBD can then further be developed into useful tools for biomedical and clinical research that complements or replaces current relevant disease therapy. NIH Chemical Genomics Center [NCGC] NIH Molecular Libraries Probe Centers Network [MLPCN] MLPCN Grant: MH100728 Assay Submitter (PI): Kyung Lee, NCI
Four microliter of 25 nM FITC-p-9-mer + 60 nM Plk1 PBD in buffer solution (final concentrations 25 nM and 60 nM respectively) or 4 uL of 25 nM FITC-p-9-mer (final concentration 25 nM) in buffer will be dispensed into a 1,536 Greiner medium-binding black solid plate. Small molecules at final concentrations of 18 nM to 57 uM and positive control phospho-9-mer (sequence: Ac-PPLHSpTAI-NH2) at final concentrations 26 nM to 57 uM and phospho-13-mer (sequence: Ac-[…]pTAI-NH2) at final concentrations of 1 nM to 2.3 uM will be pin-transferred (23 nL) to the plate via a Kalypsys pin-tool robotics equipped with a 1,536-pin array. The reaction plate will be centrifuged for 1 min at 1000 rpm and incubated at room temperature for 10 min. The FITC fluorescence signals will be read using the PerkinElmer ViewLux plate reader at 480 / 20 nm excitation and 540 / 20 nm S and P polarization emission wavelengths. Reagent bottles will be kept submerged into 4 °C recirculating chiller bath and all liquid lines will be covered with aluminum foil to minimize degradation. Library plates will be screened starting from the lowest to the highest concentrations to minimize compound carryover. Vehicle only plates, with DMSO being pin-transferred instead of compound solutions, will be included regularly throughout the screen to record any systematic shifts in assay signal.
On the % scale 0 is the no-effect control and ±100 the full control effect; potency means the concentration at half of the fitted maximal effect.

SMILES | max response, negative = inhibition | Potency
CCCCCNC(=O)C1C(=O)Nc2ccccc2C(=O)N1C(C)(C)C (stereo not drawn) | -13.8% (inactive) | –
Cn1cc(CNC(=O)c2ccc(OC3CCN(Cc4ccccn4)CC3)cc2)cn1 | -5.74% (inactive) | –
O=C(CSc1nc2ccccc2c(=O)[nH]1)Nc1nc(-c2ccc(Br)cc2)cs1 | -29% (inactive) | –
CC(C)CNC(=O)C1(C)CCCN1C(=O)CSc1ccccc1 (stereo not drawn) | -9.29% (inactive) | –
O=C(c1ccc(S(=O)(=O)c2ccccc2)cc1)N1CCCCCC1 | -6.16% (inactive) | –
CC(=O)c1ccccc1NC(=O)COC(=O)C1COc2ccccc2O1 (stereo not drawn) | 4.38% (inactive) | –
COc1cccc(NC(=O)CN(C)C(=O)c2cc(Cl)nc3ccccc23)c1 | -14.4% (inactive) | –
Cc1ccc2c(c1)C(c1ccccc1)N(C(=O)c1ccc(S(=O)(=O)N3CCOCC3)cc1)CC(=O)N2 (stereo not drawn) | – | 23.8 µM (active)
Cc1ccc(Cc2c(-c3ccc(C)cc3)nc3c4ccccc4ccn23)cc1 | 5.48% (inactive) | –
CCOC(=O)[C@]12CCCC=C1N(CCC1=CCCCC1)C(=O)[C@H](CC(=O)NCCCCc1ccccc1)C2 | -2.05% (inactive) | –
CCc1c(C)[nH]c(=S)c(C#N)c1C | – | 29.9 µM (active)
Cc1ccn(CC(=O)NC2CCCN(Cc3ccccc3F)C2)n1 (stereo not drawn) | -1.67% (inactive) | –
Nc1ccc2[nH]c(=S)sc2c1 | – | 2.99 µM (active)
CC1CCN(C(=O)CSc2nnc(-c3ccco3)n2N)CC1 | -0.744% (inactive) | –
COc1ccc(C(=O)NC(=O)CSc2nnc(-c3ccco3)n2-c2ccccc2)cc1 | -12.5% (inactive) | –
CC1(C(=O)Nc2cccc3c2CCCC3)CCN1C(=O)CCc1ccc(Cl)cc1Cl (stereo not drawn) | 0.165% (inactive) | –
CCCCC(=O)N(C)c1c(CC)nc2c(OCc3ccc(S(C)(=O)=O)cc3)cccn12 | -6.21% (inactive) | –
COc1ccc(-c2coc3c(C(=O)NC(C)C)cccc23)c(C)c1 | -1.63% (inactive) | –
Cc1cc(O)ccc1-c1cc(C(=O)NCc2cc(C(F)(F)F)cc(C(F)(F)F)c2)[nH]n1 | 3.49% (inactive) | –
CCn1c(Cc2cccs2)nnc1SCC(=O)c1ccc(C)cc1 | – | 16.8 µM (active)
CC(C)N1CCc2c(sc(NC(=O)Cc3ccccc3)c2C#N)C1 | -26% (inactive) | –
COc1ccc(CCN2CC(C(=O)OCC(=O)NCc3ccccc3Cl)CC2=O)cc1OC (stereo not drawn) | -3.96% (inactive) | –
CN(C)C(=O)N=NC(=O)N(C)C | – | 1.89 µM (active)
COc1ccc(N2C(=O)CNC2=S)cc1 | 0.339% (inactive) | –

SMILES | max response, negative = inhibition | Potency
C#CCN1C(=O)C(O)(CC(=O)c2cc(OC)ccc2OC)c2ccccc21 (stereo not drawn) | -9.34% (inactive) | –
O=C(Cn1c[n+](CC(=O)c2ccc([N+](=O)[O-])cc2)cn1)c1ccc([N+](=O)[O-])cc1 | -8% (inactive) | –
CC1(C)OC(=O)C2=C(CC(c3ccccc3)OC2CCc2ccccc2)O1 (stereo not drawn) | -6.04% (inactive) | –
COc1cc(OC)cc(C2=Cc3ccccc3C(CC(=O)c3ccco3)N2c2ccc(-c3cnc(OC)nc3)cc2)c1 (stereo not drawn) | -0.0299% (inactive) | –
CCn1c(SCC(=O)Nc2sc(C)c(C)c2C#N)nnc1C1CC1 | -26.7% (inactive) | –
OCC[C@H]1C[C@@H](O)[C@H](O)[C@]2(OCCCc3ccccc32)O1 | -6.7% (inactive) | –
COCCNc1ncnc2c1ncn2[C@H]1CN(Cc2ccc(OC)cc2)C[C@@H](CO)O1 | 5.71% (inactive) | –
O=C(NC1CC1)C(Cc1ccccc1)NS(=O)(=O)c1ccccc1F (stereo not drawn) | – | 23.8 µM (active)
O=C1CCCCC1Sc1ccc(Cl)cc1[N+](=O)[O-] (stereo not drawn) | – | 4.74 µM (active)
COCCOC(=O)c1sc(=S)n(CCOC)c1N | – | 23.8 µM (active)
COc1ccc(-c2cnc3c(c2)C(=O)N([C@H](C)CO)C[C@@H](C)[C@H](CN(C)Cc2ccccc2)O3)cc1 | -12.1% (inactive) | –
CCNC(=O)C1(C)CCCN1C(=O)c1ccc(N(C)C)cc1 (stereo not drawn) | -10.7% (inactive) | –
CCOC(=O)c1cccc(NC(=O)CCc2nnc3ccc(N4CCOCC4)nn23)c1 | 2.15% (inactive) | –
Cc1ccc(S(=O)(=O)N2CCN(C(=O)N3CCOCC3)CC2)c(C)c1 | 3.35% (inactive) | –
COc1ccc(S(=O)(=O)N(C)C)cc1NC(=O)CSc1ncccn1 | – | 15 µM (active)
CC(=O)c1ccc(Nc2nc(C(N)c3ccccc3Cl)cs2)cc1 (stereo not drawn) | -10.4% (inactive) | –
Nc1[nH]c(C(=O)c2ccccc2)c(-c2ccc(Br)cc2)c1C(=O)NC1CC1 | -9.8% (inactive) | –
CCCCCCn1c(SCC(=O)c2ccccc2)nc2c1c(=O)[nH]c(=O)n2C | -19.2% (inactive) | –
CC(=O)N1CCN(Cc2cc(=O)oc3cc(C)ccc23)CC1 | -2.03% (inactive) | –
Nc1[nH]c(=S)nc2nc(-c3ccccc3)c(-c3ccccc3)nc12 | – | 21.2 µM (active)
O=C(Oc1cccc(C(=S)N2CCOCC2)c1)c1cccc(Cl)c1 | -12.2% (inactive) | –
O=C1C(Cl)=C(Oc2ccccc2)C(=O)c2ccccc21 | – | 1.68 µM (active)
O=S(=O)(c1ccc(F)cc1)N1CCN(C(=S)NCc2ccco2)CC1 | -10.7% (inactive) | –
CCOc1ccc(C2/C(=C(/O)c3ccc4c(c3)CC(C)O4)C(=O)C(=O)N2CCCn2ccnc2)cc1 (stereo not drawn) | -16.9% (inactive) | –

SMILES | max response, negative = inhibition | Potency
Nc1nnc(SCC(=O)Nc2ccc3nc(SCC(=O)Nc4ccccc4)sc3c2)s1 | 2.76% (inactive) | –
CC(=O)Nc1cccc(-c2ccnc3c2CC(C)(C(=O)NCc2ccccc2)O3)c1 (stereo not drawn) | 0.623% (inactive) | –
O=C1/C(=C/c2ccc(F)cc2)SC(=S)N1CCCC(=O)N1CCCCC1CCO (stereo not drawn) | -15.9% (inactive) | –
COc1ccc(C2=NN(C(=O)CCC(=O)O)C(c3cccs3)C2)cc1OC (stereo not drawn) | -7.47% (inactive) | –
COC(=O)C[C@H]1C=C[C@@H](NS(=O)(=O)c2ccc(C)cc2)[C@@H](CO)O1 | 2.12% (inactive) | –
CCCNC(=O)C1(C)CCN(C(=O)c2cc(F)ccc2C)C1 (stereo not drawn) | -7.98% (inactive) | –
COc1cc(C)c(S(=O)(=O)N2CCOCC2)c(C)c1C | -14.4% (inactive) | –
COc1ccc(OCc2ccc(-c3nc4ccccc4c(=O)n3N)o2)cc1 | 2.15% (inactive) | –
N#CC1=C(N)Oc2n[nH]c(CSc3ccccc3)c2C12C(=O)Nc1ccccc12 (stereo not drawn) | -12.8% (inactive) | –
CCCOc1ccc(C2C(C(=O)c3ccc(C)o3)=C(O)C(=O)N2CCCn2ccnc2)cc1 (stereo not drawn) | – | 23.8 µM (active)
CCCCC(=O)N(C)c1c(CC)nc2c(OCc3ccc(Cl)cc3Cl)cccn12 | -5.31% (inactive) | –
O=C(c1ccco1)N1CCN(C(=O)C2CC(c3ccc(Cl)c(Cl)c3)=NO2)CC1 (stereo not drawn) | -17% (inactive) | –
COc1ccc(-n2nc3c(N4CCC(C(=O)NCc5ccccc5)CC4)nnc(C)c3c2C)cc1 | -9.59% (inactive) | –
CCC(CC)c1nnc(NC(=O)C2=COCCO2)s1 | -0.0349% (inactive) | –
O=C(c1ccco1)N1CCN(C(=O)C2CC(c3ccc(F)cc3)=NO2)CC1 (stereo not drawn) | – | 26.7 µM (active)
O=C(CC(n1cncn1)C(Cl)(Cl)Cl)c1ccc([N+](=O)[O-])cc1 (stereo not drawn) | – | 23.8 µM (active)
COc1ccc(S(=O)(=O)NC(=O)C2(C)CCN2C(=O)COc2ccc(Cl)cc2)cc1 (stereo not drawn) | -3.35% (inactive) | –
COc1cc(/C=C/C(=O)Nc2ccc(OC)c(S(=O)(=O)N3CCOCC3)c2)ccc1OCC#N | -0.928% (inactive) | –
C[C@@H]1CN([C@@H](C)CO)C(=O)CCCn2nncc2CO[C@H]1CN(C)Cc1ccc(C(F)(F)F)cc1 | -1.98% (inactive) | –
CCn1cc(CCC(=O)NCc2ccc(F)cc2)c2ccccc21 | – | 23.8 µM (active)
CC(Sc1nnc(COc2ccccc2)n1-c1ccccc1)C(=O)O (stereo not drawn) | -5.44% (inactive) | –
COC(=O)c1ccc2nc(-c3cccc(Br)c3)c(Cc3ccccc3C(F)(F)F)n2c1 | -0.95% (inactive) | –
Cc1cnc(C(=O)N2CCCC(C(=O)c3ccc(C(F)(F)F)cc3)C2)cn1 (stereo not drawn) | 6.24% (inactive) | –
Nc1ccc(C(=O)N2CCN(S(=O)(=O)c3ccc(Cl)cc3)CC2)cc1[N+](=O)[O-] | -9.21% (inactive) | –

SMILES | max response, negative = inhibition | Potency
CCOC(=O)c1c(NC(=S)SC)sc(C(=O)N2CCc3ccccc3C2)c1C | -5.18% (inactive) | –
CN(C)c1cc(-c2ccc(F)cc2)oc(=O)c1Cl | -4.6% (inactive) | –
O=S1(=O)CCN(Cc2ccccc2)CC1 | -2.26% (inactive) | –
COc1ccc(Sc2ccc(NC(=O)c3cccc(Cl)c3)cc2C#N)cc1 | 2.16% (inactive) | –
CCOc1cc(/C=N/NC(=O)c2c(C)nc3ccc(Cl)cn23)ccc1O | -0.787% (inactive) | –
CN(C)c1ccc(-c2nnc(-c3cccnc3)o2)cc1 | 3.15% (inactive) | –
COc1cccc(CNC(=O)[C@@H]2CCCN2C(=O)[C@@H]2CCCN2C(=O)c2ccccc2)c1 | -5.85% (inactive) | –
Cc1ccc(NC(=O)c2ccco2)cc1 | -4.07% (inactive) | –
COc1ccc(/C=N/NC(=O)C(C)N(c2ccc(OC)cc2)S(C)(=O)=O)cc1 (stereo not drawn) | – | 26.7 µM (active)
COc1ccc(C(=O)N2CCCCC2c2cc(C(=O)Nc3ccc(F)c(Cl)c3)no2)cc1 (stereo not drawn) | -10.1% (inactive) | –
Nc1nc(Sc2ncccc2[N+](=O)[O-])n[nH]1 | 4.21% (inactive) | –
CC(=O)Nc1cccc(/C(C)=N/NC(=O)c2c(-c3ccccc3Cl)noc2C)c1 | -10.9% (inactive) | –
COc1cc(CNc2ncnc3c2ncn3[C@H]2CN(Cc3cccs3)C[C@@H](CO)O2)cc(OC)c1OC | -6.55% (inactive) | –
O=S(=O)(c1ccc(-c2ccccc2)cc1)N1CCCC1 | -5.48% (inactive) | –
Cc1cccc(-c2cnc(C(O)c3cc(C)cc(C)c3)[nH]2)c1 (stereo not drawn) | -12% (inactive) | –
COc1cc(C(=O)N2CCOC23CCN(Cc2ccccc2)CC3)cc(OC)c1OC | 1.8% (inactive) | –
Cc1ccc(CNC(=O)c2cccnc2Cl)cc1 | -17.3% (inactive) | –
COc1ccc(C(=O)CCc2ccccc2O)c(OC)c1 | -0.281% (inactive) | –
CC(Sc1nnnn1C1CCCCC1)C(=O)O (stereo not drawn) | – | 4.23 µM (active)
O=S(=O)(c1ccc2ccccc2c1)N1CCN(S(=O)(=O)N2CCOCC2)CC1 | -4% (inactive) | –
C[C@H]1CN([C@@H](C)CO)C(=O)c2cc(-c3cccc(F)c3)cnc2O[C@@H]1CN(C)S(C)(=O)=O | -9.21% (inactive) | –
